Bioassay records as filed in PubChem.
In the library only some 3.3% were active in any assay of this set; here they are far more common.
PHOSPHO1 block: blocks human PHOSPHO1 phosphatase activity; Q8TCT1; recombinant PHOSPHO1, absorbance phosphatase assay; inhibition, % at 13.3 µM; 290,000 compounds, 1.1% hits; in the data active = inhibition above about 60%
Target sequence (Q8TCT1 whole entry, looked up): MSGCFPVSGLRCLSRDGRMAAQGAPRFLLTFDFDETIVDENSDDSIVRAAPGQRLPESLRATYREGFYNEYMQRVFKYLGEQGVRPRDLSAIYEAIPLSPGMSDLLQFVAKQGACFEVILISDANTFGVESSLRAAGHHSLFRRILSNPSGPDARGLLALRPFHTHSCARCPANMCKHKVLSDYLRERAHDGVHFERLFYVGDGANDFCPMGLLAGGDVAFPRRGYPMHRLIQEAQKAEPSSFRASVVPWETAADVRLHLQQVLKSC
CTSL1 counter: blocks F. hepatica cathepsin L1 in PFM18AAP counter-screen | 300,000 compounds, 0.49% hits | recombinant F. hepatica cathepsin L1, Z-Leu-Arg-MCA fluorescence | inhibition, % at 5.96 µM;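 active = inhibition above the mean of all tested compounds plus 3 SD, set per screening campaign, cut at about 17% in these data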
TPT1 inh: C. albicans TPT1 enzyme inhibition. recombinant caTPT1, FP RNA substrate dephosphorylation. AID 1962. inhibition, % at 5 µM. 300,000 compounds, 0.81% hits;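 active = inhibition above the mean of all tested compounds plus 3 SD, set per screening campaign, cut at about 24% in these data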
CendR NRP1 mod: NRP-1/CendR interaction modulation; 360,000 compounds, 0.85% hits; inhibition, % at 25 µM; AID 602438; O14786; FAM-RPARPAR peptide binding to NRP-1, fluorescence polarization;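 active = inhibition or corrected inhibition above about 18%, plus a signal ratio from 0.5 to 1.5, limit read from the data, passing the limit was not always enough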
HNF4A DNA FP: change in binding of human HNF4 alpha to DNA; 360,000 compounds, 0.3% hits; HNF4a-FITC DNA binding, fluorescence polarization, 1 h; activity change, % at 10 µM; P41235; in the data active = activity change above about 30%, passing the limit was not always enough
Rpn11 inh: inhibitors of human proteasome Rpn11. 360,000 compounds, 0.59% hits. human 26S proteasome, Ub4-pepOG fluorescence polarization; 20S core pre-blocked with epoxomicin. inhibition, % at 20 µM. O00487;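 active = inhibition at 20 µM, scaled to each plate's controls, above about 33%, limit read from the data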
Target sequence (O00487 whole entry, looked up): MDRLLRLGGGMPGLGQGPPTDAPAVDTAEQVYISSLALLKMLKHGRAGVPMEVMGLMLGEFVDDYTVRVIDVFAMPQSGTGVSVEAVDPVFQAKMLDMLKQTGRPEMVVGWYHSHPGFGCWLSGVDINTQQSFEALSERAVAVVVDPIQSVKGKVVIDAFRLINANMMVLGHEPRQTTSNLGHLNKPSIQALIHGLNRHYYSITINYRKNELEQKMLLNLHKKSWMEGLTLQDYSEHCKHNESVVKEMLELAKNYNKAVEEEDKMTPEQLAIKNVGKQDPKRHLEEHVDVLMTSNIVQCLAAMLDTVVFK
Rpn11 inh conf: confirmation of human proteasome Rpn11 inhibitors. shares compounds with Rpn11 inh. purified human 26S proteasome, Ub4-pepOG fluorescence polarization; proteasome pretreated with epoxomicin. inhibition, % at 20 µM. 1,900 compounds, 29% hits
MMP-2 inh: counter-screen for RPN11 inhibitors: inhibition of human MMP-2; shares compounds with Rpn11 inh; recombinant MMP-2, FRET peptide cleavage fluorescence; inhibition, % at 20 µM; 1,900 compounds, 4% hits;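 also: human MMP-2 activated beforehand with APMA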
Thrombin inh: blocks bovine thrombin, flagging nonselective RPN11 hits; shares compounds with Rpn11 inh; bovine thrombin cleavage of Ub4-pepOG, fluorescence polarization; inhibition, % at 20 µM; 1,900 compounds, 13% hits; AID 602333;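 active = mean inhibition at least 40% at 20 µM, or signal 3 deviations below plate average, so some actives read negative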
Of the large screens only hits and unclear results are named; the others gave an inactive call (follow-up assays come after a bar, where shown); ! = not confirmed by another sample. Rule as the data show it, unless noted: active = inhibition above about 40%; inactive = the rest.

CCSC1=N/C(=C\c2ccc3c(c2)OCO3)C(=O)S1	Rpn11 inh 41.7 | Rpn11 inh conf 73.6 | MMP-2 inh inactive | Thrombin inh inactive
O=C1C2C3C=CC(C3)C2C(=O)N1c1cccc(-c2nc3ccccc3o2)c1 (centres undefined)	Rpn11 inh 54.0 | Rpn11 inh conf inactive | MMP-2 inh inactive | Thrombin inh inactive
C[C@H](NC(=O)c1ncn2c1c(=O)[nH]c1ccc(Br)cc12)c1ccccc1	Rpn11 inh active (no result: PHOSPHO1 block, CTSL1 counter, TPT1 inh) | Rpn11 inh conf inactive | MMP-2 inh inactive | Thrombin inh inactive
CCC(OC(=O)c1ccco1)C(=O)NCc1ccco1 (centres undefined)	Rpn11 inh 128 | Rpn11 inh conf inactive | MMP-2 inh inactive | Thrombin inh inactive
Cc1cc(=O)oc2cc(OCC(=O)N(C)C3CCS(=O)(=O)C3)c(Cl)cc12 (centres undefined)	none
COc1ccc(/C(N)=N/OC(=O)CCc2ccccc2)cc1	none
Cn1cc(-c2csc(C(C)(O)c3cccnc3)n2)cn1 (centres undefined)	none (no result: PHOSPHO1 block, CTSL1 counter, TPT1 inh)
C=CCSc1nnc(-c2sc(-c3ccccc3)nc2C)n1C	none
S=C(c1cn(CCOc2cccc3ccccc23)c2ccccc12)N1CCCC1	Rpn11 inh 46 | Rpn11 inh conf 52 | MMP-2 inh inactive | Thrombin inh inactive
CCN1CCN(Cc2ccc(NC(=O)c3cc(NC(=O)c4cncc(-c5ccc(C#N)cc5)c4)cc(OC)c3)cc2C(F)(F)F)CC1	HNF4A DNA FP 45!, Rpn11 inh 64 | Rpn11 inh conf 56 | MMP-2 inh inactive | Thrombin inh 60
CC(NC(=O)C1CCN(C(=O)c2cccs2)CC1)c1ccc(S(N)(=O)=O)cc1 (centres undefined)	Rpn11 inh 67 (no result: PHOSPHO1 block, CTSL1 counter, TPT1 inh) | Rpn11 inh conf 63 | MMP-2 inh inactive | Thrombin inh inactive
CCn1c(-c2ccccc2)csc1=Nc1ccc(S(=O)(=O)O)cc1	none
COc1ccc(N2CCN(C(c3cc(OC)ccc3OC)c3nnnn3Cc3ccco3)CC2)cc1 (centres undefined)	Rpn11 inh 30 | Rpn11 inh conf inactive | MMP-2 inh inactive | Thrombin inh inactive
CCOc1cc(/C=C2\NC(=S)N(c3c(C)n(C)n(-c4ccccc4)c3=O)C2=O)ccc1O	Rpn11 inh 114 | Rpn11 inh conf 67 | MMP-2 inh inactive | Thrombin inh 45
C/C(=N\Nc1ccc([N+](=O)[O-])cc1)c1ccc(C#N)cc1	none
N#Cc1cc(C#N)c(SCC(=O)N2CC(=O)Nc3ccccc32)nc1N	Rpn11 inh 43 (no result: PHOSPHO1 block, CTSL1 counter, TPT1 inh) | Rpn11 inh conf inactive | MMP-2 inh inactive | Thrombin inh inactive
O=C(CN1C(=O)/C(=C/c2ccc(F)cc2)SC1=S)N1CCN(CCc2ccccn2)CC1	Rpn11 inh 41.7 | Rpn11 inh conf inactive | MMP-2 inh inactive | Thrombin inh inactive
COC(=O)C(Nc1ccccc1Cl)(c1cc(C)c(O)c(C)c1)C(F)(F)F (centres undefined)	none
Cc1cccc(C)c1NC(=O)c1ccc(-c2cc(F)ccc2F)o1	none (no result: PHOSPHO1 block, CTSL1 counter, TPT1 inh)
O=S(=O)(c1cccs1)N1CCN(c2ccccc2)CC1	none
CCCCOC(=O)c1ccc(NC(=O)C(=O)CC(=O)c2ccc(OC)cc2)cc1	none
NC(=O)N/N=C/c1coc2ccc(O)cc2c1=O	none
c1ccc2c(c1)oc1c(-c3ccc4nccn4c3)cccc12	none (no result: PHOSPHO1 block, CTSL1 counter, TPT1 inh)
CCOC(=O)c1sc2nc3c(SCC(=O)O)cc(C(=O)c4ccccc4O)cn3c(=O)c2c1C	Rpn11 inh 100 | Rpn11 inh conf 45 | MMP-2 inh inactive | Thrombin inh active
CN(CC(=O)N1CCc2ccccc21)S(=O)(=O)c1cccc2cccnc12	none
O=C(O)c1ccccc1-c1ccc(C=c2sc3nc4cc(Br)cnc4n3c2=O)o1	Rpn11 inh active (no result: PHOSPHO1 block, CTSL1 counter, TPT1 inh) | Rpn11 inh conf active | MMP-2 inh 70 | Thrombin inh 184
O=C(CCCCCn1c(=S)[nH]c2ccc(N3CCOCC3)cc2c1=O)NCc1ccc(Cl)cc1	none
COc1cc(/C=C2\C(=O)NN(c3ccc(C)cc3)C2=O)cc([N+](=O)[O-])c1O	none
NC(=O)c1nsc(C(=O)N(c2ccc3c(c2)OCO3)C(C(=O)NCC2CCCO2)c2ccc(F)cc2)c1N (centres undefined)	none
Cc1cccc(-n2cnc(C(=O)N/N=C\c3ccc(Br)cc3)c2)n1	Rpn11 inh 49.1 | Rpn11 inh conf inactive | MMP-2 inh inactive | Thrombin inh inactive
COc1ccc(N2CCN(S(=O)(=O)c3c(C)nc4scc(C)n4c3=O)CC2)cc1	none
Cc1ccc(C(=O)N/C(=C\c2ccc(-c3cc(Cl)ccc3Cl)o2)C(=O)NCc2cccnc2)cc1	Rpn11 inh 51 | Rpn11 inh conf inactive | MMP-2 inh inactive | Thrombin inh inactive
O=C(O)c1[nH]c2ccc([N+](=O)[O-])cc2c1-c1ccccc1	none
O=C(N/N=C/c1cc(Br)ccc1O)c1ccncc1	none
COC(=O)c1ccccc1NC(=O)CCS(=O)(=O)c1ccc(Br)cc1	Rpn11 inh 43 (no result: CTSL1 counter, TPT1 inh) | Rpn11 inh conf 114 | MMP-2 inh inactive | Thrombin inh inactive
Cc1ccc(N(C(=O)CCC(=O)Nc2cc(C)on2)C(C(=O)NC2CCCC2)c2cccs2)cc1 (centres undefined)	none
O=C(CC1NC(=O)NC1=O)Nc1cccc2ccccc12 (centres undefined)	none
COc1ccc(N2CCN(Cc3nc4scc(-c5cccs5)c4c(=O)[nH]3)CC2)cc1	Rpn11 inh 58 | Rpn11 inh conf inactive | MMP-2 inh inactive | Thrombin inh inactive
Cc1cc2oc(=O)cc(CN3CCOCC3)c2cc1C	none
O=C(C[C@H]1C[C@H](C(=O)N2CCCCC2)[C@@]2(CCc3ccccc3)c3[nH]c4cc(-c5ccco5)ccc4c3CCN2C1=O)NCCC1=CCCCC1	Rpn11 inh 56 (no result: PHOSPHO1 block, CTSL1 counter, TPT1 inh) | Rpn11 inh conf inactive | MMP-2 inh inactive | Thrombin inh inactive
O=C(Nc1ccc(S(=O)(=O)Nc2ccccc2)cc1)C1COc2ccccc2O1 (centres undefined)	Rpn11 inh 62 | Rpn11 inh conf inactive | MMP-2 inh inactive | Thrombin inh inactive
NC(=S)N/N=C/c1ccc(-c2ccccc2)o1	none
Oc1oc(-c2ccco2)nc1C=Nc1ccccc1	none
Cc1sc(NC(=O)c2cccs2)c(C(=O)OC(C)C)c1C	Rpn11 inh 50 | Rpn11 inh conf inactive | MMP-2 inh inactive | Thrombin inh inactive
